PubChem BioAssay (EPA / NIEHS)
Where “and” joins values, the source holds several entries; their conditions need not be identical. Equal values may be shown once. Results filed as inconclusive are left out. Where a structure was tested more than once in an assay, its records may differ in their call. Calls of active or inactive are those of the source. How the source made its calls: active means hit-call score of the fitted dose curve at least 0.9, where 1 is the maximum; inconclusive means response in the unintended direction; inactive means score below 0.9.

These molecules were tested against Bile acid receptor (Homo sapiens) (UniProt Q96RI1) (assay: ATG_FXR_TRANS: Attagene TRANS-FACTORIAL HepG2 Assay for Farnesoid X Receptor (FXR) (AID 2282979;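 further: hits raise reporter mRNA above DMSO so AC50 marks FXR activation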)). Conditions: HepG2 Attagene TRANS FXR-GAL4 reporter transcription.
Chain of Bile acid receptor (Homo sapiens) (Q96RI1 whole entry, looked up, the tested form may be a part): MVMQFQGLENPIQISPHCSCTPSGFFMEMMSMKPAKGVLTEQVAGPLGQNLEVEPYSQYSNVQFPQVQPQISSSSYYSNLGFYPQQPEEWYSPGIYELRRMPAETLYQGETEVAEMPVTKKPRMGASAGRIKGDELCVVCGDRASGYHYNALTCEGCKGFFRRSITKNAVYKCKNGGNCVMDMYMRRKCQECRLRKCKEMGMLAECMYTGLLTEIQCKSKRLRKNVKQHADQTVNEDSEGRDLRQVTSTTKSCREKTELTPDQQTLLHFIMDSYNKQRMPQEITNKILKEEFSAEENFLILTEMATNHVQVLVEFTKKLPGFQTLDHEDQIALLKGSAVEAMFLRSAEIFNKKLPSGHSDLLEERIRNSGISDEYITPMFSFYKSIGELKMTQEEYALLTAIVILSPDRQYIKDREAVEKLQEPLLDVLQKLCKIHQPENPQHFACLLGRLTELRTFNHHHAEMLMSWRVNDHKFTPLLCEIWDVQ
How it was run: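 Transient transfection of HepG2 with multiplexed GAL4-UAS reporter units; exogenous FXR-GAL4 chimera. Dose 24 h → TriZol RNA → oligo(dT) RT → PCR, 6-FAM primer extension, HpaI cut → CE. Gain vs DMSO.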

SMILES	outcome	AC50
C[C@]12CCC(=O)C=C1CC[C@@H]1[C@@H]2CC[C@@]2(C)[C@H]1CC[C@]2(C)O	inactive	–
CCC(C)c1cc([N+](=O)[O-])cc([N+](=O)[O-])c1O (configuration not stated)	inactive	–
CC(C)(c1ccccc1)c1ccc(O)cc1	inactive	48.9 µM (active)
ClC(Cl)=C(c1ccc(Cl)cc1)c1ccc(Cl)cc1	inactive	–
CO/C=C(/C(=O)OC)c1ccccc1COc1cccc(C(F)(F)F)n1	inactive	–
OCC(O)CO	inactive	–
Oc1c(Cl)c(Cl)c(Cl)c(Cl)c1Cl	inactive	–
O=C(O)C(F)(F)C(F)(F)C(F)(F)C(F)(F)C(F)(F)C(F)(F)C(F)(F)C(F)(F)F	inactive	151 µM (active) and 219 µM (active)
CC(c1ccc(O)cc1)(c1ccc(O)cc1)c1ccc(O)cc1	–	2.98 µM (active)
COc1ccc(O)c(C(C)(C)C)c1	inactive	–
O=S(=O)(O)C(F)(F)C(F)(F)C(F)(F)C(F)(F)C(F)(F)C(F)(F)F	inactive	–
CCCCCCCCOC(=O)c1ccccc1C(=O)OCCCCCCCC	inactive	–

The molecules below were run against Oxysterols receptor LXR-alpha (Homo sapiens) (UniProt Q13133) (assay: ATG_LXRa_TRANS: Attagene TRANS-FACTORIAL HepG2 Assay for human Liver X Receptor alpha (LXRa) (AID 2282980)). Conditions: HepG2 Attagene TRANS reporter, LXRa transactivation.
Chain of Oxysterols receptor LXR-alpha (Homo sapiens) (Q13133 whole entry, looked up, the tested form may be a part): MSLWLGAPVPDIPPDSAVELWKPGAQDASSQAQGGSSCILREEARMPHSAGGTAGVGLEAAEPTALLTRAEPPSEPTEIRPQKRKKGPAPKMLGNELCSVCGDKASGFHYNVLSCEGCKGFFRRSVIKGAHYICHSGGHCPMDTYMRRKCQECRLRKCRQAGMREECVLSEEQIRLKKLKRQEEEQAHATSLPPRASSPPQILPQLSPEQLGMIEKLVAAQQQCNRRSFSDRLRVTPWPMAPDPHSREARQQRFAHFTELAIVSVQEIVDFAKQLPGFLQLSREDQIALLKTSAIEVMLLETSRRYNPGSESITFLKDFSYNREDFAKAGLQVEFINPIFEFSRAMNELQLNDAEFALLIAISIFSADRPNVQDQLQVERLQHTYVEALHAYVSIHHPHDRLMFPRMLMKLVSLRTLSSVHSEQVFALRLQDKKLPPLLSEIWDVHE
How it was run: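 Transfect HepG2 with GAL4-UAS multiplex reporter constructs (TRANS format, chimeric receptor-GAL4); treat 24 h; extract RNA, reverse-transcribe, PCR-amplify, FAM-label, HpaI-digest; resolve fragments by capillary electrophoresis. Upward response vs DMSO.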

SMILES	outcome	AC50
C[C@]12CCC(=O)C=C1CC[C@@H]1[C@@H]2CC[C@@]2(C)[C@H]1CC[C@]2(C)O	inactive	–
Cc1ccccc1CO[C@@H]1C[C@@]2(C(C)C)CC[C@]1(C)O2	–	32 µM (active)
CCC(C)c1cc([N+](=O)[O-])cc([N+](=O)[O-])c1O (configuration not stated)	inactive	–
Cc1ccccc1O	inactive	–
CCC(=O)O[C@H]1CC[C@H]2[C@@H]3CCC4=CC(=O)CC[C@]4(C)[C@H]3CC[C@]12C	inactive	25.3 µM (active)
CC(C)(c1ccccc1)c1ccc(O)cc1	inactive	–
ClC(Cl)=C(c1ccc(Cl)cc1)c1ccc(Cl)cc1	inactive	–
O=C(O)C(F)(F)C(F)(F)C(F)(F)C(F)(F)C(F)(F)C(F)(F)C(F)(F)C(F)(F)C(F)(F)F	inactive	–
Oc1c(Cl)c(Cl)c(Cl)c(Cl)c1Cl	inactive	–
Clc1ccc(C(c2ccccc2Cl)C(Cl)(Cl)Cl)cc1 (configuration not stated)	inactive	–
N#Cc1ccc(N(CC(N)=O)CC(F)(F)F)cc1C(F)(F)F	inactive	–
CCOC(=O)C(O)(c1ccc(Cl)cc1)c1ccc(Cl)cc1	inactive	–
Clc1ccc(Cl)cc1	inactive	–
Cc1cc(-c2ccc(N)c(C)c2)ccc1N	inactive	–
CCCCCCCCCc1ccc(O)cc1	inactive	–
CC(C)C(=O)OCC(C)(C)C(OC(=O)C(C)C)C(C)C (configuration not stated)	inactive	–
CC(C)(O)C(=O)Nc1ccc([N+](=O)[O-])c(C(F)(F)F)c1	inactive	–
CCOP(=S)(OCC)SCSC(C)(C)C	–	12 µM (active) and 12.9 µM (active)
O=C(O)C(F)(F)C(F)(F)C(F)(F)C(F)(F)C(F)(F)C(F)(F)C(F)(F)C(F)(F)F	inactive	–
CCNc1nc(NC(C)C)nc(SC)n1	inactive	–
O=S(=O)(O)C(F)(F)C(F)(F)C(F)(F)C(F)(F)C(F)(F)C(F)(F)F	inactive	–

Each molecule was assayed against Oxysterols receptor LXR-beta (Homo sapiens) (UniProt P55055) (assay: ATG_LXRb_TRANS: Attagene TRANS-FACTORIAL HepG2 Assay for human Liver X Receptor beta (LXRb) (AID 2282981)). Conditions: HepG2 Attagene TRANS GAL4-LXRb reporter, mRNA.
Chain of Oxysterols receptor LXR-beta (Homo sapiens) (P55055 whole entry, looked up, the tested form may be a part): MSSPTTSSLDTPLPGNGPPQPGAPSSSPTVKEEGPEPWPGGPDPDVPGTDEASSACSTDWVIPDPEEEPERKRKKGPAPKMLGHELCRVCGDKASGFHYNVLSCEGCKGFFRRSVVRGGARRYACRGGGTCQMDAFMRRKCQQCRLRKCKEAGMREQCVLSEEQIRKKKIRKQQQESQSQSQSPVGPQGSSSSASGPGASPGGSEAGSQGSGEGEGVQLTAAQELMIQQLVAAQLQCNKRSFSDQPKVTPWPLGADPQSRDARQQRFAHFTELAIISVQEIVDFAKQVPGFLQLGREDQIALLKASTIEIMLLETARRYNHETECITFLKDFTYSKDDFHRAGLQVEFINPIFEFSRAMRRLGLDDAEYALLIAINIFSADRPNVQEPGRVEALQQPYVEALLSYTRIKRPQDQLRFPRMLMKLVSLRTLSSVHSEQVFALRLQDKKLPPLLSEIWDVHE
How it was run: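 In this TRANS format, exogenous chimeric NR-Gal4 protein activity, not endogenous factors, drives reporter expression in transfected human HepG2 cells. Exposure lasted 24 h; reporter mRNA was read by fluorescent capillary electrophoresis.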

SMILES	outcome	AC50
C[C@]12CCC(=O)C=C1CC[C@@H]1[C@@H]2CC[C@@]2(C)[C@H]1CC[C@]2(C)O	inactive	–
Cc1ccccc1CO[C@@H]1C[C@@]2(C(C)C)CC[C@]1(C)O2	inactive	–
CCC(C)c1cc([N+](=O)[O-])cc([N+](=O)[O-])c1O (configuration not stated)	inactive	–
c1cc2ccc3cccc4ccc(c1)c2c34	inactive	–
Cc1ccccc1O	inactive	–
CCC(=O)O[C@H]1CC[C@H]2[C@@H]3CCC4=CC(=O)CC[C@]4(C)[C@H]3CC[C@]12C	inactive	3.11 µM (active) and 25.7 µM (active)
CC(C)(c1ccccc1)c1ccc(O)cc1	inactive	–
ClC(Cl)=C(c1ccc(Cl)cc1)c1ccc(Cl)cc1	inactive	–
O=C(O)C(F)(F)C(F)(F)C(F)(F)C(F)(F)C(F)(F)C(F)(F)C(F)(F)C(F)(F)C(F)(F)F	inactive	–
OCC(O)CO	inactive	–
Oc1c(Cl)c(Cl)c(Cl)c(Cl)c1Cl	inactive	–
Clc1ccc(C(c2ccccc2Cl)C(Cl)(Cl)Cl)cc1 (configuration not stated)	inactive	–
Sc1ccccc1	inactive	–
Clc1ccc(Cl)cc1	inactive	–
CN(C)CCO	inactive	–
Cc1cc(-c2ccc(N)c(C)c2)ccc1N	inactive	–
CCCCCCCCCc1ccc(O)cc1	inactive	–
CC(C)C(=O)OCC(C)(C)C(OC(=O)C(C)C)C(C)C (configuration not stated)	inactive	–
CC(C)(O)C(=O)Nc1ccc([N+](=O)[O-])c(C(F)(F)F)c1	inactive	–
CCOP(=S)(OCC)SCSC(C)(C)C	–	20.2 µM (active) and 27.7 µM (active)
O=C(O)C(F)(F)C(F)(F)C(F)(F)C(F)(F)C(F)(F)C(F)(F)C(F)(F)C(F)(F)F	inactive	–
CCNc1nc(NC(C)C)nc(SC)n1	inactive	–
O=S(=O)(O)C(F)(F)C(F)(F)C(F)(F)C(F)(F)C(F)(F)C(F)(F)F	inactive	–

The molecules below were run against Hepatocyte nuclear factor 4-alpha (Homo sapiens) (UniProt P41235) (assay: ATG_HNF4a_TRANS: Attagene TRANS-FACTORIAL HepG2 Assay for human Hepatocyte Nuclear Factor 4 alpha (HNF4a) (AID 2282982)). Conditions: HepG2 HNF4a transactivation reporter, mRNA readout.
Chain of Hepatocyte nuclear factor 4-alpha (Homo sapiens) (P41235 whole entry, looked up, the tested form may be a part): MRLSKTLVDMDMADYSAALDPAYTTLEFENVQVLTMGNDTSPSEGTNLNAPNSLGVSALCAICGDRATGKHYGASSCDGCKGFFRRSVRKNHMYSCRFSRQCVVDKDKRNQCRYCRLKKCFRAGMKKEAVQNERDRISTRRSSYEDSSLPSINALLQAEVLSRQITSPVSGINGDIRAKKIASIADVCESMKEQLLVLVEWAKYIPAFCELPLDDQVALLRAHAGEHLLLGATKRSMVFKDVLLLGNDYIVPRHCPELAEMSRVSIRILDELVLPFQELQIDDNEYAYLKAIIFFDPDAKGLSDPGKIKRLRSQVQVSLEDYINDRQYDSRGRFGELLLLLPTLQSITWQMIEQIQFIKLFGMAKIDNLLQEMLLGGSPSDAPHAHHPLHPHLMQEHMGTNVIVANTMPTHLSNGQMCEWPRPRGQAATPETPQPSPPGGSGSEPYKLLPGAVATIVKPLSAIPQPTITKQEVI
How it was run: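 Cells used were human HepG2, transiently carrying GAL4-UAS reporter units read out against exogenous NR-GAL4 chimeras. Reporter transcript levels after 24 h dosing were quantified by fluorescent RT-PCR and capillary electrophoresis.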

SMILES	outcome
C[C@]12CCC(=O)C=C1CC[C@@H]1[C@@H]2CC[C@@]2(C)[C@H]1CC[C@]2(C)O	inactive
CCC(C)c1cc([N+](=O)[O-])cc([N+](=O)[O-])c1O (configuration not stated)	inactive
c1cc2ccc3cccc4ccc(c1)c2c34	inactive
CCC(=O)O[C@H]1CC[C@H]2[C@@H]3CCC4=CC(=O)CC[C@]4(C)[C@H]3CC[C@]12C	inactive
O=C(O)C(F)(F)C(F)(F)C(F)(F)C(F)(F)C(F)(F)C(F)(F)C(F)(F)C(F)(F)C(F)(F)F	inactive
Oc1c(Cl)c(Cl)c(Cl)c(Cl)c1Cl	inactive
Clc1ccc(Cl)cc1	inactive
CN(C)CCO	inactive
Cc1cc(-c2ccc(N)c(C)c2)ccc1N	inactive
CCCCCCCCCc1ccc(O)cc1	inactive
CC(C)(O)C(=O)Nc1ccc([N+](=O)[O-])c(C(F)(F)F)c1	inactive
CCOP(=S)(OCC)SCSC(C)(C)C	inactive
O=C(O)C(F)(F)C(F)(F)C(F)(F)C(F)(F)C(F)(F)C(F)(F)C(F)(F)C(F)(F)F	inactive
CCNc1nc(NC(C)C)nc(SC)n1	inactive
Nc1ccc(-c2ccc(N)cc2)cc1	inactive
